Source: PubChem BioAssay AID1347420 (Sanford-Burnham Center for Chemical Genomics, 2020)
Values joined by “and” are separate entries in the source; they are usually repeats but may differ in a detail not shown here. Equal values may be shown once. Hit rate of the full screen: of about 1,300 compounds, about 980 (75%) were called active. Another 4% or so got no clear call; they are omitted. Some of the results follow.

target: Sulfhydryl oxidase 1 (Homo sapiens) (UniProt O00391); assay: inhibition of human sulfhydryl oxidase QSOX1 – biochemical, HyperBlu H2O2 luminescence, HTS, primary screen (AID 1347420); details: recombinant QSOX1, HyperBlu H2O2 luminescence, at 12.5 µM, active compounds read high; active = any value above zero unless noted; note: values above 100% were filed as inconclusive
Sequence (O00391 whole entry, looked up): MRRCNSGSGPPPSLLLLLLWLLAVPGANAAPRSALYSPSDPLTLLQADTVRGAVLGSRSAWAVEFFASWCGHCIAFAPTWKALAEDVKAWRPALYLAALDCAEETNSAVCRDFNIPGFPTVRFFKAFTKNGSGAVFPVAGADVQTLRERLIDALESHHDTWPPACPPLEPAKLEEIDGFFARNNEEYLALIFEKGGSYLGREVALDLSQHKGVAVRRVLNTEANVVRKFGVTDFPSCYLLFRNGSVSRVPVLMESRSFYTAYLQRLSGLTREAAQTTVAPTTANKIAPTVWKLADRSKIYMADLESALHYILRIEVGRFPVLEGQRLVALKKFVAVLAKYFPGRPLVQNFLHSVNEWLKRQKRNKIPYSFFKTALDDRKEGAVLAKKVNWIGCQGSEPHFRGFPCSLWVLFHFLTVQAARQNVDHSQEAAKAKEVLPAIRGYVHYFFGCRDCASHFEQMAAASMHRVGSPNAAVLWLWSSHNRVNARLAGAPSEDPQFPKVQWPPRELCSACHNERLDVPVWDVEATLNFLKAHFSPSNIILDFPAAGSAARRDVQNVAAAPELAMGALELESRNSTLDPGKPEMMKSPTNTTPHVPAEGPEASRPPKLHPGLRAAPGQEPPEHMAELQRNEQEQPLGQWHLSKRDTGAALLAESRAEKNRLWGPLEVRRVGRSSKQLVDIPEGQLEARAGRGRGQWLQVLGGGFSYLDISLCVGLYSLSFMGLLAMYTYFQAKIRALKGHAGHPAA

| Structure (SMILES) | inhibition |
| --- | --- |
| NCC(CP(=O)(O)O)c1ccc(Cl)cc1 (stereo not given) | -10.6% (inactive) |
| COc1cc(CC(C)N)c(OC)cc1I (stereo not given) | 7.8% [setting not given] (active) |
| COC(=O)C1=CCCN(C)C1 | 0.6% [setting not given] (active) |
| COc1cc(C(O)CN)ccc1O (stereo not given) | 20.7% (active) |
| C#CCN[C@H](C)Cc1ccccc1 | 8.8% [setting not given] (active) |
| O=[N+]([O-])c1cc(O)c(O)c([N+](=O)[O-])c1 | 84.7% (active) |
| NC(CCP(=O)(O)O)C(=O)O (stereo not given) | 12.3% (active) |
| COc1ccc2c(c1OC)C(=O)O[C@H]2[C@@H]1c2cc3c(cc2CCN1C)OCO3 | 12.6% (active) |
| Clc1ccc(N2CC3CCC(C2)N3)nn1 | 25.6% (active) |
| CC(Cc1ccc(OCC(=O)O)cc1)NCC(O)c1cccc(Cl)c1 (stereo not given) | 10.8% (active) |
| CC(C)c1cccc(C(C)C)c1O | 16.7% (active) |
| c1ccc2c(c1)OCC(C1=NCCN1)O2 (stereo not given) | 3.2% (active) |
| CCCN1CCO[C@@H]2c3cc(O)ccc3OC[C@H]21 | 27.5% (active) |
| NC(CP(=O)(O)O)C(=O)O (stereo not given) | 2.2% (active) |
| COc1ccc2c(c1)C13CCCCC1C(C2)N(C)CC3 (stereo not given) | 11.3% [setting not given] (active) |
| NC(Cn1oc(=O)[nH]c1=O)C(=O)O (stereo not given) | -10.8% (inactive) |
| Oc1ccc2c3c1O[C@H]1c4oc5ccccc5c4C[C@@]4(O)C(C2)N(CC2CC2)CCC314 (stereo not given in full) | 18.4% [setting not given] (active) |
| CN1CC[C@@]2(C)c3cc(OC(=O)Nc4ccccc4)ccc3N(C)[C@@H]12 | 41.8% (active) |
| NC(CCCCCP(=O)(O)O)C(=O)O (stereo not given) | -4.7% (inactive) |
| CN(N=O)c1cc(O)ccc1O | 56% (active) |
| CCCN(CCC)[C@@H]1CCc2ccc(O)cc2C1 | 10.7% (active) |
| NC1CCc2cc(O)c(O)cc2C1 (stereo not given) | 60.4% (active) |
| NC(=O)COc1c(F)cc(SCCNS(=O)(=O)c2ccccc2)cc1F | -12.8% (inactive) |
| C[C@H](N)Cc1cccc(C(F)(F)F)c1 | 4.9% [setting not given] (active) |

| Structure (SMILES) | inhibition |
| --- | --- |
| NCCc1ccc(S(=O)(=O)F)cc1 | 22.8% (active) |
| NCC(O)c1ccc(O)cc1 (stereo not given) | 20.3% [setting not given] (active) |
| NCCc1c[nH]c2ccccc12 | 1.9% [setting not given] (active) |
| CCN1C[C@@]2(COC)C3[C@@H](OC)C4[C@@H]1C3([C@@H]1C[C@@]3(O)[C@H](OC(=O)c5ccccc5)[C@@H]1[C@]4(OC(C)=O)[C@@H](O)[C@@H]3OC)[C@H](OC)C[C@H]2O | 4.1% (active) |
| CC(N)c1cccc(Cl)c1Cl (stereo not given) | -1% (inactive) |
| COc1ccc2c(c1O)-c1cccc3c1[C@@H](C2)N(C)CC3 | 39% (active) |
| c1ccc(CCCN2CCN(CCOC(c3ccccc3)c3ccccc3)CC2)cc1 | -3% (inactive) |
| S=C(NC1CCCCC1)N1CCC(c2cnc[nH]2)CC1 | 4.8% (active) |
| O=c1[nH]c2ccccc2n1CCCN1CCC(n2c(=O)[nH]c3cc(Cl)ccc32)CC1 | 4.5% [setting not given] (active) |
| CC(=O)NCCc1c[nH]c2ccccc12 | 35.3% [setting not given] (active) |
| CP(=O)(O)C1=CCNCC1 | -0.7% (inactive) |
| CCCN(CCC)CCc1c[nH]c2ccc(C(N)=O)cc12 | -6.2% [setting not given] (inactive) |
| NCC1(CC(=O)O)CCCCC1 | 4.2% [setting not given] (active) |
| CCCCCCCCCCCCCC(=O)O[C@@H]1[C@@H](C)[C@@]2(O)[C@@H](C=C(CO)C[C@@]3(O)C(=O)C(C)=C[C@@H]23)C2C(C)(C)[C@@]21OC(C)=O (stereo not given in full) | -11.5% (inactive) |
| CC(C)[C@H]1CN[C@H](C(=O)O)[C@H]1CC(=O)O | 23.9% (active) |
| CC1(C(=O)O)C2CCC(O2)C1(C)C(=O)O (stereo not given) | -0.6% (inactive) |
| C[C@H](Cc1ccc2c(c1)OC(C(=O)O)(C(=O)O)O2)NC[C@H](O)c1cccc(Cl)c1 | 13.4% (active) |
| O=C1CCCN1CC#CCN1CCCC1 | 12.7% [setting not given] (active) |
| CC(=O)[C@H]1CC[C@H]2[C@@H]3CC[C@H]4C[C@H](O)CC[C@]4(C)[C@H]3C(=O)C[C@]12C | 5% [setting not given] (active) |
| CCC1(c2ccc(N)cc2)CCC(=O)NC1=O (stereo not given) | 27.6% [setting not given] (active) |
| CC(=O)c1c(O)c(C)c(O)c(Cc2c(O)c3c(c(C(=O)/C=C/c4ccccc4)c2O)OC(C)(C)C=C3)c1O | 59.1% (active) |
| CC[C@@]1(O)C(=O)OCc2c1cc1n(c2=O)Cc2cc3ccccc3nc2-1 | 17.6% [setting not given] (active) |
| O=C(O)CC[N+](=O)[O-] | 12% [setting not given] (active) |
| OCc1cnc[nH]1 | 3.5% (active) |

| Structure (SMILES) | inhibition |
| --- | --- |
| CC(C)NP(=O)(NC(C)C)OP(=O)(NC(C)C)NC(C)C | -1.6% (inactive) |
| CC(Cc1ccc(O)cc1)NCC(O)c1cc(O)cc(O)c1 (stereo not given) | 15% [setting not given] (active) |
| CC12NC(Cc3ccccc31)c1ccccc12 (stereo not given) | 3.8% [setting not given] (active) |
| CCCCC/C=C\C/C=C\C/C=C\C/C=C\CCCC(=O)NCC(=O)O | 3.4% (active) |
| O=[N+]([O-])/C=C/c1ccc2c(c1)OCO2 | 19.2% (active) |
| O=C(O)Cc1cnc[nH]1 | 5.5% (active) |
| CN[C@@H]1C[C@@H](c2ccc(Cl)c(Cl)c2)c2ccccc21 | 3.8% (active) |
| NC(=O)CN1CC(O)CC1=O (stereo not given) | 15.4% [setting not given] (active) |
| c1ccc2cc(CC3=NCCN3)ccc2c1 | 11% [setting not given] (active) |
| COC(=O)N1CCN(C(=O)Cc2ccc(Cl)c(Cl)c2)C(CN2CCCC2)C1 (stereo not given) | 13.5% (active) |
| CCCN1CCC[C@@H]2Cc3nc(N)ncc3C[C@H]21 | 14.3% (active) |
| C=CCN1C[C@@H](C)N([C@H](c2ccc(C(=O)N(CC)CC)cc2)c2cccc(OC)c2)C[C@@H]1C | 7.5% (active) |
| NN=C(N)N | 17.9% (active) and 6.7% (active) |
| CCCN(CCC)C1CCc2cccc(O)c2C1 (stereo not given) | 5.5% (active) |
| CC(C)(O)[C@@H]1[C@H]2OC(=O)[C@@H]1[C@]1(O)C[C@H]3O[C@]34C(=O)O[C@H]2[C@]14C (tested in a mixture with another compound) | 14.8% (active) |
| CO[C@H]1CC=C2CCN3CCC4=C(CC(=O)OC4)[C@]23C1 | 0.7% (active) |
| Cc1o[nH]c(=O)c1CC(N)C(=O)O (stereo not given) | 11.9% (active) |
| O=C(O)CCCc1ccc(N(CCCl)CCCl)cc1 | 18% [setting not given] (active) |
| O=C(O)c1cc[c]([Hg][Cl])cc1 | 1% (active) |
| NNC(=O)c1ccc(O)cc1 | 3.3% (active) |
| Cn1cnc(CCN)c1 | 10.9% (active) |
| Cc1ncsc1CCCl | 12.9% (active) |
| C=C(C)[C@H]1CN[C@H](C(=O)O)[C@H]1CC(=O)O | 5.8% (active) |
| NC(=NCCC[C@H](N)C(=O)O)N[N+](=O)[O-] | 7.4% (active) |

| Structure (SMILES) | inhibition |
| --- | --- |
| C[C@H]1C2Cc3ccc(O)cc3C1(C)CCN2CC1CC1 (stereo not given in full) | 26.8% [setting not given] (active) |
| CS(=N)(=O)CC[C@H](N)C(=O)O (stereo not given in full) | -10.8% (inactive) |
| O=C1/C(=C/c2ccccc2)C[C@@]2(O)[C@H]3Cc4ccc(O)c5c4[C@@]2(CCN3CC2CC2)[C@H]1O5 | 32.8% [setting not given] (active) |
| NC(=O)CN1CCCC1=O | 1% [setting not given] (active) |
| O=P1(N(CCCl)CCCl)NCCCO1 (stereo not given) | -3.8% (inactive) |
| CC(CCc1ccccc1)NC(C)C(O)c1ccc(O)cc1 (stereo not given) | 28.5% (active) |
| CCC1(C2=NCCN2)Cc2ccccc2O1 (stereo not given) | 0.3% (active) |
| Fc1ccc(C(OCCN2CCN(CCCc3ccccc3)CC2)c2ccc(F)cc2)cc1 | 14.6% (active) |
| Cc1c2ccncc2c(C)c2c1[nH]c1ccccc12 | 78.9% [setting not given] (active) |
| COc1ccc(CNC(=O)/C=C/c2ccc3[nH]cc(CCN(C)C)c3c2)cc1 | 4.8% [setting not given] (active) |
| NC(Cc1ccc(N(CCCl)CCCl)cc1)C(=O)O (stereo not given) | 85.8% (active) |
| NC(=O)c1cc(N2CC2)c([N+](=O)[O-])cc1[N+](=O)[O-] | 15.2% (active) |
| c1ccc(C2(c3ccccc3)CC2C2=NCCN2)cc1 (stereo not given) | 6.4% (active) |
| CC1=NN=C(c2ccc(N)cc2)c2cc3c(cc2C1)OCO3 | 11% (active) |
| C/C=C(/C)C(=O)O[C@H]1C(C)=C2[C@H]([C@@H]1OC(=O)CCCCCCC)[C@@](C)(OC(C)=O)C[C@H](OC(=O)CCC)[C@@]1(O)[C@H]2OC(=O)[C@@]1(C)O | -2.4% (inactive) |
| NCc1cc(=O)[nH]o1 | 10.1% (active) |
| COc1ccc2c(c1)c(CCN1CCOCC1)c(C)n2C(=O)c1cccc(Cl)c1Cl | -15.7% (inactive) |
| CC(=O)NBr | 9.5% (active) |
| O=C1C=CC(=O)C=C1 | 16.8% (active) |
| CCS(=O)(=O)Nc1cccc(C(=C2CCCCC2)c2cnc[nH]2)c1 | 14.3% (active) |
| CC(N)Cc1c[nH]c2ccc(O)cc12 (stereo not given) | 79% [setting not given] (active) |
| CCCCCCC(C)(C)c1ccc([C@@H]2C[C@H](O)CC[C@H]2CCCO)c(O)c1 | 3.2% [setting not given] (active) |
| C=CCN1CCC23c4c5ccc(O)c4O[C@H]2C(=O)CC[C@@]3(O)C1C5 (stereo not given in full) | 19.6% [setting not given] (active) |
